Data as given in PubChem BioAssay AID1159580 (chemical genetic matrix, 2015).
“And” between values parts separate entries of the source, which are not always exact repeats. Equal entries are not always repeated. In all, about 5,500 compounds went through this assay and about 2,000 (36%) were called active. Not shown: some 18% with an inconclusive outcome. Some of the results follow. A number with no mark means an inactive call. Cut-off read from the data, not from the text of the source: active = normalized growth mostly below about 0.91 (no sharp cut-off); inconclusive = no clear call, values can overlap the other calls; inactive = mostly above about 0.92.

Assay: chemical genetic growth profiling, strain panel (AID 1159580);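 note: tested at 20 µM; growth read once vehicle control cultures reached saturation at 30 °C; 1 = growth at the plate median or of vehicle wells; lower values mean less growth of the strain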
Conditions: growth OD

## CN(C)CCC=C1c2ccccc2C=Cc2ccccc21
S. cerevisiae deletion strains, locus YKL009W, strain mrt4, hits give low values
  normalized growth: 0.959
S. cerevisiae deletion strains, locus YKL068W, hits give low values
  normalized growth: 0.982
S. cerevisiae deletion strains, locus YKL085W, strain MDH1 (second series), hits give low values
  normalized growth: 0.975
S. cerevisiae deletion strains, locus YKL085W, strain MDH1, hits give low values
  normalized growth: 0.975
S. cerevisiae deletion strains, locus YKL160W, strain elf1, hits give low values
  normalized growth: 0.958
S. cerevisiae deletion strains, locus YKL190W, strain CNB1, hits give low values
  normalized growth: 0.977
S. cerevisiae deletion strains, locus YKR001C, strain vps1, hits give low values
  normalized growth: 1.01
S. cerevisiae deletion strains, locus YKR026C, strain gcn3, hits give low values
  normalized growth: 0.998
S. cerevisiae deletion strains, locus YKR091W, strain srl3, hits give low values
  normalized growth: 0.971
S. cerevisiae deletion strains, locus YLL001W, strain dnm1, hits give low values
  normalized growth: 1.01
S. cerevisiae deletion strains, locus YLL026W, hits give low values
  normalized growth: 0.985
S. cerevisiae deletion strains, locus YLL041C, strain sdh2, hits give low values
  normalized growth: 0.984
S. cerevisiae deletion strains, locus YLR027C, strain aat2, hits give low values
  normalized growth: 0.98
S. cerevisiae deletion strains, locus YLR039C, strain RIC1, hits give low values
  normalized growth: 1.35 [resistant] (active)
S. cerevisiae deletion strains, locus YLR058C, strain SHM2, hits give low values
  normalized growth: 0.99
S. cerevisiae deletion strains, locus YLR102C, strain apc9, hits give low values
  normalized growth: 0.985
S. cerevisiae deletion strains, locus YLR113W, strain HOG1, hits give low values
  normalized growth: 1.04
S. cerevisiae deletion strains, locus YLR221C, strain rsa3, hits give low values
  normalized growth: 1
S. cerevisiae deletion strains, locus YLR258W, strain gsy2, hits give low values
  normalized growth: 0.989
S. cerevisiae deletion strains, locus YLR262C, strain YPT6 (second series), hits give low values
  normalized growth: 1.02
S. cerevisiae deletion strains, locus YLR262C, strain YPT6, hits give low values
  normalized growth: 1.53 [resistant] (active)
S. cerevisiae deletion strains, locus YLR268W, strain sec22, hits give low values
  normalized growth: 0.99
S. cerevisiae deletion strains, locus YLR320W, strain mms22, hits give low values
  normalized growth: 1.01
S. cerevisiae deletion strains, locus YLR330W, strain CHS5, hits give low values
  normalized growth: 0.987
S. cerevisiae deletion strains, locus YLR342W, strain FKS1 (second series), hits give low values
  normalized growth: 0.903
S. cerevisiae deletion strains, locus YLR342W, strain FKS1, hits give low values
  normalized growth: 0.979
S. cerevisiae deletion strains, locus YLR357W, strain rsc2, hits give low values
  normalized growth: 1.01
S. cerevisiae deletion strains, locus YLR370C, strain arc18, hits give low values
  normalized growth: 0.988
S. cerevisiae deletion strains, locus YLR371W, strain rom2, hits give low values
  normalized growth: 0.992
S. cerevisiae deletion strains, locus YLR384C, strain iki3, hits give low values
  normalized growth: 0.991
S. cerevisiae deletion strains, locus YLR418C, strain cdc73, hits give low values
  normalized growth: 0.811 (active)
S. cerevisiae deletion strains, locus YML016C, strain PPZ1, hits give low values
  normalized growth: 0.996
S. cerevisiae deletion strains, locus YML032C, strain rad52, hits give low values
  normalized growth: 1.01
S. cerevisiae deletion strains, locus YML120C, strain ndi1, hits give low values
  normalized growth: 1
S. cerevisiae deletion strains, locus YML124C, strain tub3, hits give low values
  normalized growth: 0.997
S. cerevisiae deletion strains, locus YMR058W, strain fet3, hits give low values
  normalized growth: 0.968
S. cerevisiae deletion strains, locus YMR078C, strain ctf18, hits give low values
  normalized growth: 0.984
S. cerevisiae deletion strains, locus YMR125W, strain sto1, hits give low values
  normalized growth: 0.95
S. cerevisiae deletion strains, locus YMR129W, hits give low values
  normalized growth: 0.99
S. cerevisiae deletion strains, locus YMR205C, strain PFK2, hits give low values
  normalized growth: 1
S. cerevisiae deletion strains, locus YMR223W, strain ubp8, hits give low values
  normalized growth: 0.951
S. cerevisiae deletion strains, locus YMR231W, strain pep5, hits give low values
  normalized growth: 0.989
S. cerevisiae deletion strains, locus YMR263W, strain SAP30, hits give low values
  normalized growth: 1
S. cerevisiae deletion strains, locus YMR307W, strain GAS1, hits give low values
  normalized growth: 1.01 and 0.999
S. cerevisiae deletion strains, locus YNL067W, strain RPL9B, hits give low values
  normalized growth: 0.994
S. cerevisiae deletion strains, locus YNL071W, strain lat1, hits give low values
  normalized growth: 0.99
S. cerevisiae deletion strains, locus YNL153C, strain GIM3, hits give low values
  normalized growth: 1.04 and 1
S. cerevisiae deletion strains, locus YNL175C, strain NOP13, hits give low values
  normalized growth: 1.06
S. cerevisiae deletion strains, locus YNL183C, strain NPR1, hits give low values
  normalized growth: 0.955
S. cerevisiae deletion strains, locus YNL197C, strain WHI3, hits give low values
  normalized growth: 1.02
S. cerevisiae deletion strains, locus YNL209W, strain ssb2, hits give low values
  normalized growth: 0.925 (active)
S. cerevisiae deletion strains, locus YNL224C, strain SQS1, hits give low values
  normalized growth: 1.01
S. cerevisiae deletion strains, locus YNL233W, strain BNI4, hits give low values
  normalized growth: 1.02
S. cerevisiae deletion strains, locus YNL248C, strain rpa49, hits give low values
  normalized growth: 0.959
S. cerevisiae deletion strains, locus YNL250W, strain rad50, hits give low values
  normalized growth: 0.985
S. cerevisiae deletion strains, locus YNL271C, strain bni1, hits give low values
  normalized growth: 0.986
S. cerevisiae deletion strains, locus YNL298W, strain CLA4, hits give low values
  normalized growth: 0.988
S. cerevisiae deletion strains, locus YNL307C, strain MCK1, hits give low values
  normalized growth: 0.994
S. cerevisiae deletion strains, locus YNL322C, strain KRE1 (second series), hits give low values
  normalized growth: 0.992
S. cerevisiae deletion strains, locus YNL322C, strain KRE1, hits give low values
  normalized growth: 0.977
S. cerevisiae deletion strains, locus YNR049C, strain mso1, hits give low values
  normalized growth: 0.978
S. cerevisiae deletion strains, locus YNR052C, strain pop2, hits give low values
  normalized growth: 0.948
S. cerevisiae deletion strains, locus YOL006C, strain TOP1, hits give low values
  normalized growth: 0.852
S. cerevisiae deletion strains, locus YOL012C, strain htz1
  normalized growth: 0.956
S. cerevisiae deletion strains, locus YOL147C, strain pex11, hits give low values
  normalized growth: 0.996
S. cerevisiae deletion strains, locus YOR001W, strain rrp6, hits give low values
  normalized growth: 0.965
S. cerevisiae deletion strains, locus YOR061W, strain CKA2, hits give low values
  normalized growth: 0.99
S. cerevisiae deletion strains, locus YOR069W, strain VPS5, hits give low values
  normalized growth: 0.983
S. cerevisiae deletion strains, locus YOR070C, strain gyp1, hits give low values
  normalized growth: 0.966
S. cerevisiae deletion strains, locus YOR080W, strain dia2, hits give low values
  normalized growth: 0.98
S. cerevisiae deletion strains, locus YOR083W, strain WHI5 (second series), hits give low values
  normalized growth: 1.08
S. cerevisiae deletion strains, locus YOR083W, strain WHI5, hits give low values
  normalized growth: 0.945
S. cerevisiae deletion strains, locus YOR106W, strain vam3, hits give low values
  normalized growth: 0.89
S. cerevisiae deletion strains, locus YOR136W, strain idh2, hits give low values
  normalized growth: 1.03
S. cerevisiae deletion strains, locus YOR144C, strain elg1, hits give low values
  normalized growth: 1
S. cerevisiae deletion strains, locus YOR184W, strain ser1, hits give low values
  normalized growth: 1.04
S. cerevisiae deletion strains, locus YOR231W, strain MKK1, hits give low values
  normalized growth: 1.02
S. cerevisiae deletion strains, locus YOR265W, strain rbl2, hits give low values
  normalized growth: 0.983
S. cerevisiae deletion strains, locus YOR270C, strain vph1, hits give low values
  normalized growth: 0.809
S. cerevisiae deletion strains, locus YOR290C, strain snf2, hits give low values
  normalized growth: 0.958
S. cerevisiae deletion strains, locus YOR316C, strain cot1, hits give low values
  normalized growth: 0.988
S. cerevisiae deletion strains, locus YPL051W, strain arl3, hits give low values
  normalized growth: 0.964
S. cerevisiae deletion strains, locus YPL078C, strain atp4, hits give low values
  normalized growth: 0.989
S. cerevisiae deletion strains, locus YPL106C, strain sse1, hits give low values
  normalized growth: 0.927
S. cerevisiae deletion strains, locus YPL240C, strain hsp82, hits give low values
  normalized growth: 0.985
S. cerevisiae deletion strains, locus YPL241C, strain CIN2, hits give low values
  normalized growth: 0.978 and 1
S. cerevisiae deletion strains, locus YPL256C, strain CLN2, hits give low values
  normalized growth: 1.01
S. cerevisiae deletion strains, locus YPR119W, strain clb2, hits give low values
  normalized growth: 0.998
S. cerevisiae deletion strains, locus YPR141C, strain kar3, hits give low values
  normalized growth: 0.987
S. cerevisiae deletion strains, locus YPR163C, strain tif3, hits give low values
  normalized growth: 0.988
S. cerevisiae deletion strains, locus YPR167C, strain met16, hits give low values
  normalized growth: 0.992
S. cerevisiae deletion strains, strain wtn01, hits give low values
  normalized growth: 0.981
S. cerevisiae strains, strain wild type, hits give low values
  normalized growth: 0.99
